# “And” between values parts separate entries of the source, which are not always exact repeats. Identical values can stand only once. The whole screen tested about 340,000 compounds, of which about 2,100 (0.62%) were called active. These entries were drawn from the full list. Measured potencies and affinities stand elsewhere. Values without a mark were called inactive.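 The calls were made as follows: active = first-screen hits whose inhibition reached a set limit at any dose in the follow-up dose series; inconclusive = inhibition above the set first-screen limit but never retested; inactive = the rest.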
# Target: Rac GTPase-activating protein 1 (Homo sapiens) (UniProt Q9H0H5)
# Assay: MgcRacGAP GTPase-activating activity inhibitors, confirmation, biochemical, ADP Hunter fluorescence, primary and confirmatory (AID 624330);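 also: fluorescence reports GDP produced by GAP-driven GTP hydrolysis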
# Conditions: MgcRacGAP-stimulated Rac1 GTP hydrolysis, at 30 µM, active compounds read high, GST-tagged Rac1 F28L mutant substrate
# Chain of Rac GTPase-activating protein 1 (Homo sapiens) (Q9H0H5 whole entry, looked up): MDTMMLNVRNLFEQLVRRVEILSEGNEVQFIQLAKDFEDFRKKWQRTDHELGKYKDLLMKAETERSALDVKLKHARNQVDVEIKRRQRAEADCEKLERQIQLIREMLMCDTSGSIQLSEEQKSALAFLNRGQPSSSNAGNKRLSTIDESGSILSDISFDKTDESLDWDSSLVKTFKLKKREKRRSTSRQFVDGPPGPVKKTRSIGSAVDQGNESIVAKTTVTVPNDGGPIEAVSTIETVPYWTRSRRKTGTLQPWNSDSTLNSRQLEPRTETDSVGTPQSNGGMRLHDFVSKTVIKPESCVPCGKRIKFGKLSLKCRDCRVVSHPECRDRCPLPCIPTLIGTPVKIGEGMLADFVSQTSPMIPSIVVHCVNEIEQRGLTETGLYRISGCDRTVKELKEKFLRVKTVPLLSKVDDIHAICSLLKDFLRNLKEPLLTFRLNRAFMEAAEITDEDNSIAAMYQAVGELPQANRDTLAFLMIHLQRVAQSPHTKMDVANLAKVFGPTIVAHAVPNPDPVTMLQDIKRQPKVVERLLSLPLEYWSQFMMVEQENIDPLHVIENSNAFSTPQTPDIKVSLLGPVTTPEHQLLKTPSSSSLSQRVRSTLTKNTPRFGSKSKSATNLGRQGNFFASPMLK
row,Structure (SMILES),inhibition
1,COc1ccc(C(=O)N/C(=C\c2ccc(-c3cccc([N+](=O)[O-])c3)o2)C(=O)NCCCN2CCOCC2)cc1,-23.2%
2,Cc1cccc(C)c1NC(=O)Cn1nnc(-c2ccc(N3CCOCC3)cc2)n1,3.65%
3,Cc1nc(N2CCN(c3ccccc3F)CC2)[nH]c(=O)c1C,6.5%
4,Cc1c(C(=O)N(Cc2ccncc2)CC2CCCO2)oc2c(F)cccc12 (stereo not given),5.69%
5,COc1cc(C=O)ccc1OC(=O)c1cccnc1,7.23%
6,COc1cc(/C=N/NC(=O)c2ccncc2)ccc1OC(=O)c1cc(OC)c(OC)c(OC)c1,16.1%
7,COc1cc(C=O)ccc1OC(=O)c1ccncc1,14.9%
8,COc1cc(/C=N/n2cnnc2)ccc1OC(=O)c1ccco1,16.6%
9,COc1cc(CC(=O)OCc2cccc([N+](=O)[O-])c2)cc(OC)c1OC,2.78%
10,CCCCCC(=O)Nc1ccc(N2CCN(C(=O)CCC)CC2)cc1,-1.29%
11,CCOC(=O)C1(Cc2cccc(OC)c2)CCN(CC(O)CO)CC1 (stereo not given),-0.09%
12,CCOc1ccc(-c2nc3c(s2)CCc2onc(-c4ccc(OC)cc4)c2-3)cc1,1.06%
13,O=S(=O)(c1ccccc1Cl)N1CCCC1c1nc(-c2cccc(Cl)c2)no1 (stereo not given),2.74%
14,C[C@@H](C(=O)OCC(=O)NCCc1ccc(S(N)(=O)=O)cc1)N1C(=O)C2CCCCC2C1=O (stereo not given in full),-3.1%
15,CCCn1c(=S)[nH]c2cc(Cl)ccc21,9.71%
16,COc1ccc2c(c1)-c1c(sn(-c3ccccc3)c1=S)C(C)(C)N2,18.2%
17,COc1ccc(-n2sc3c(c2=S)-c2cc(OC)ccc2NC3(C)C)cc1,-3.29%
18,Cc1ccc(CNc2nc3ccccc3n2C)cc1,13.6%
19,CC(C)NC(=O)Nc1ccc2c(c1)C(=O)N([C@H](C)CO)C[C@H](C)[C@@H](CN(C)C(=O)Nc1ccc(C(F)(F)F)cc1)O2,12.5%
20,Cc1ccc(C(C)C)c(OCC#CCN2CCOCC2)c1,30.8%
21,CCCN(CCC)CCOc1cc(C)ccc1C(C)C,18.2%
22,O=C(c1cc2ccccc2oc1=O)N(Cc1ccccc1F)C1CCS(=O)(=O)C1 (stereo not given),6.33%

row,Structure (SMILES),inhibition
1,OCCCNCc1ccc(Cl)cc1Cl,-1.18%
2,COc1ccc(C)cc1NC(=O)n1ncc2cc(Cl)ccc21,8.15%
3,COc1cc(NC(=O)n2ncc3cc(Cl)ccc32)cc(OC)c1,5.31%
4,COc1ccc(S(=O)(=O)Nc2cccc(SC)c2)cc1C(=O)N1CCOCC1,9.83%
5,Cc1ccccc1C(=O)NC(=S)Nc1ccccc1N1CCCC1,13.5%
6,CC(=O)Nc1ccc(Nc2ccc([N+](=O)[O-])cn2)cc1,16.8%
7,Cc1ccc(NC2=C([N+](=O)[O-])CS(=O)(=O)C2)cc1,7.24%
8,O=[N+]([O-])c1ccc(Nc2ccc(F)cc2)nc1,6.73%
9,O=[N+]([O-])C1=C(Nc2cccc3ccccc23)CS(=O)(=O)C1,9.69%
10,O=C(CSc1ncccn1)Nc1ccc(Cl)c(S(=O)(=O)N2CCOCC2)c1,7.79%
11,CCOC(=O)N1CCN(CC(O)COc2c(OC)cccc2OC)CC1 (stereo not given),9.23%
12,Cc1cc(C(=O)CCC(=O)Nc2ccc(C(N)=O)cc2)c(C)s1,15%
13,O=C(NC1CCCCC1)c1csnn1,-0.31%
14,C=CCOc1ccccc1CN1CCSCC1,14.2%
15,Fc1ccccc1CN1CCCCCCC1,10.2%
16,CS(=O)(=O)N1CCN(Cc2ccccc2C(F)(F)F)CC1,8.59%
17,Cc1ccc(S(=O)(=O)N2CCN(Cc3ccccc3C(F)(F)F)CC2)cc1,13%
18,C=CCOc1ccccc1CN1CCCCCC1,13%
19,O=S1(=O)CCN(Cc2ccccc2C(F)(F)F)CC1,1.13%
20,CCOC(=O)N1CCN(Cc2ccccc2F)CC1,17.8%
21,Cc1ccccc1CN1CCN(Cc2ccccc2C(F)(F)F)CC1,25.3%
22,O=C1CCCC2=C1C(c1cccc(O)c1)C1=C(N2)c2ccccc2C1=O (stereo not given),-0.19%

row,Structure (SMILES),inhibition
1,Cc1ccc(NC(=O)C2Cc3ccccc3C(=O)O2)cc1 (stereo not given),-7.83%
2,O=C(CN(C(=O)CCC(=O)Nc1ccccn1)C1CCCC1)NCc1ccccc1,4.99%
3,CCOc1ccccc1NC(=O)c1ccc2nc[nH]c2c1,4.69%
4,CCN(C(=O)COC(=O)c1ccc(=O)n(Cc2ccccc2)n1)C1CCCCC1,0.9%
5,O=S(=O)(NCC1CCCO1)c1ccc(Br)cc1 (stereo not given),12.2%
6,CCOc1ccc(CCN2C(=S)N([C@@H](CC(C)C)CN3CCCC3CN3C(=S)NC[C@@H]3Cc3ccc(O)cc3)C[C@@H]2CC(C)C)cc1 (stereo not given in full),13.7%
7,Cc1csc(NC(=O)C2CCCN2C(=O)Oc2ccccc2)n1 (stereo not given),7.03%
8,O=C(O)c1ccc(CSc2nnnn2-c2ccc(F)cc2)cc1,2.94%
9,Cc1cc(C)nc(SCC(=O)c2ccc(F)cc2)n1,3.61%
10,COc1ccc(-n2nnnc2SCC(=O)c2ccc(O)c(O)c2)cc1,9.34%
11,Cc1cc(SCC(=O)O)nc2ccccc12,5.6% and 2.66%
12,Cc1cc(SCC(=O)c2ccc3c(c2)OCO3)nc2ccccc12,6.55%
13,Cc1cc(C)nc(SCC(=O)c2ccc(C)c(C)c2)n1,-8.22%
14,COCCN(CC(=O)NCc1ccc(OC)cc1)C(=O)CCC(=O)Nc1nccs1,9.76%
15,COc1ccc(/C=C/C(=O)Oc2cc(C)[nH]c(=O)c2[N+](=O)[O-])cc1OC,-3.35%
16,O=C(/C=C/c1ccc2c(c1)OCO2)NCCS(=O)(=O)N1CCN(c2ccccc2)CC1,-2.85%
17,Cc1cc(C)n(-c2cc(C)c(C)cc2Br)n1,4.26%
18,Cc1ccnc(Nc2nc(-c3ccccc3)cs2)c1,12.8%
19,Cc1ccnc(Nc2nc(-c3ccc(Cl)cc3)cs2)c1,4.43%
20,Cc1ccnc(Nc2nc(-c3ccc(F)cc3)cs2)c1,7.49%
21,COc1ccc(-c2csc(Nc3cc(C)ccn3)n2)cc1OC,13.4%

# Source: PubChem BioAssay AID624330 (Southern Research Specialized Biocontainment Screening …, 2012)
